Source: PubChem
D1 antagonist: Antagonist of Human D 1 Dopamine Receptor: qHTS. D(1A) dopamine receptor (Homo sapiens), P21728. HEK293 TREx D1 cells, calcium flux, dopamine EC80; stronger effect = lower value. activity change, negative = inhibition, % at 10 µM. 3.2% of 360,000 active; in the data active = activity change below about -30%
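HEK293 T-REx cells expressing inducible, force-coupled D1 receptor; no-wash Ca dye, 30–90 min RT. Cmpd → 180 s read at 1 Hz → EC80 DA → 180 s read.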
D1 PAM: Potentiators of Human D1 Dopamine Receptor: qHTS; HEK293 TREx D1 cells, calcium flux, dopamine EC20 potentiation; AID 504651, 2011; 0.036% of 360,000 active; D(1A) dopamine receptor (Homo sapiens), P21728; potentiation, % at 10 µM; in the data active = potentiation above about 30%
D1 agonist: Allosteric Agonists of the Human D1 Dopamine Receptor: qHTS. D(1A) dopamine receptor (Homo sapiens), P21728. HEK293 T-REx D1 cells, calcium flux, agonist mode. activation, % at 2 µM. 1% of 360,000 active. AID 504660, 2011
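Agonism was scored from calcium flux recorded over 180 s (1 read/s) after pintool compound addition, following a 10-cycle baseline. Cells were inducible force-coupled HEK293 TREx D1, plated overnight at 30 C and loaded with no-wash calcium dye.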
TRHR enhancer: qHTS for Small Molecule Agonists and Allosteric Enhancers of Human TRH Receptor: Primary Screen for Enhancers; Thyrotropin-releasing hormone receptor (Homo sapiens), P34981; TRHR cells, fluo-8 calcium fluorescence, EC20 TRH enhancement; enhancement, % at 2 µM; 0.66% of 360,000 active; in the data active = enhancement above about 30%
Target sequence (P34981 whole entry, looked up): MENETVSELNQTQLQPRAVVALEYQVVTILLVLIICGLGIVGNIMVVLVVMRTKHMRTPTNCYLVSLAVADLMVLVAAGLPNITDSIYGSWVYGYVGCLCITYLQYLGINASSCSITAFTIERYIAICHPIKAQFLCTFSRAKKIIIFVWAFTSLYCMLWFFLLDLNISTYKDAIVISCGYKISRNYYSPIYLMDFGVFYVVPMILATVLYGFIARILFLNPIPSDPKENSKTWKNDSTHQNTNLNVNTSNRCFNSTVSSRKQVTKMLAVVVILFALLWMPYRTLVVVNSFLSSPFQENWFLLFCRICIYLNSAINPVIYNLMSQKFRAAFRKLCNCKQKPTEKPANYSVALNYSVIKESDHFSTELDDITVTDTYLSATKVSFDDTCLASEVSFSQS
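Enhancer read-out: after compound pinning and an initial kinetic agonist-mode read, an EC20 of TRH (10 nM final) was injected and fluo-8 calcium signal (Ex 480/Em 530) followed at 1 s/cycle for 100 cycles in TRHR-expressing cells.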
TRHR ag: qHTS for Small Molecule Agonists and Allosteric Enhancers of Human TRH Receptor: Primary Screen for Agonists. TRHR cells, calcium flux fluo-8, FDSS agonist mode. AID 493084, 2011. activation, % at 2 µM. 0.18% of 360,000 active. Thyrotropin-releasing hormone receptor (Homo sapiens), P34981
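TRHR-expressing cells, plated overnight in medium with 10% serum, were loaded with fluo-8 calcium dye at room temperature. After a 10 s baseline, library compound was pin-added and calcium release was recorded kinetically (ex 480/em 530) as agonist response.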
Numbers stand for hits; 0 = inactive; - = no result shown; ! = a repeat was not active. The list is not random: actives were taken first. Their share in the collection is about 4.6%. Rule as the data show it, unless noted: active = activation above about 30%; inactive = the rest.

SMILES	D1 antagonist	D1 PAM	D1 agonist	TRHR enhancer	TRHR ag
Cc1cc(C)c2nc(/N=C(\N)NC(=O)c3ccccc3)nc(C)c2c1	0	0	0	0	0
O=C1CC(c2ccc(Cl)c([N+](=O)[O-])c2)c2ccc3ccccc3c2N1 (stereo not drawn)	0	0	0	37	0
CC(C)OC(=O)/C(=C\c1ccccc1)NC(=O)c1ccccc1	0	0	0	0	0
CCn1cc(C(=O)O)c(=O)c2cc(F)c(N3CCN(C)CC3)cc21	0	0	0	0	0
COc1ccccc1NC(=O)CSc1nnc(NC(=O)Nc2ccc(C)cc2)s1	-	0	0	0	0
COc1ccccc1-n1c(SCC(N)=O)nnc1-c1ccc(S(=O)(=O)N2CCCCC2)cc1	0	0	0	0	0
O=C(O)Cn1cccc1C(=O)c1ccccc1	0	0	33	0	0
CCN(C(=O)c1cnc(N2CCOCC2)c2ccccc12)c1cc(C)ccc1C	-43	0	0	0	0
Cc1cccc(NC(=S)NCc2ccc3c(c2)OCO3)c1C	0	0	0	0	0
O=C(NC1=NCCS1)c1cccc(S(=O)(=O)N2CCOCC2)c1	0	0	0	31.7	0
CC(C)(C)C1CCc2c(sc(NC(=O)C3CC=CCC3C(=O)O)c2C#N)C1 (stereo not drawn)	-40	0	0	0	0
COc1ccc(N(C)S(=O)(=O)c2cccc(C(=O)Nc3ccc(OC)nc3)c2)cc1	0	0	0	0	0
COc1ccc(S(=O)(=O)n2nc(-n3c(C)ccc3C)c3c(F)cccc32)cc1OC	-34.0	0	0	0	0
CCCCn1c(NC(=O)c2ccccc2)c(C#N)c2nc3ccccc3nc21	0	0	34.7	0	0
Cc1ccc2c(c1)N(CC(=O)O)C(=O)CO2	-30	0	0	0	0
O=C(Nc1ccccc1NC(=O)c1ccc(F)cc1)c1ccc(F)cc1	-36	0	0	0	0
CCN1CCN(c2ccccc2NC(=O)C(C)Oc2ccc(C(C)=O)cc2)CC1 (stereo not drawn)	-49	0	0	0	0
CSc1cccc(NC(N)=O)c1	0	0	0	0	0
N[C@@H](CO)c1nnc([C@H](CC(=O)O)NC(=O)C2CCNCC2)o1	0	0	0	0	0
Cc1cc2nc3c(=O)n(CCc4ccccc4)c(=O)[nH]c3nc2cc1N	0	0	352	0	142
Cn1cc(CN2CCCC(C(=O)Nc3cccc(-c4cc5ccccc5[nH]4)c3)C2)cn1 (stereo not drawn)	0	0	0	0	0
Cc1cc(C(=O)OCC(=O)N2CC(C)OC(C)C2)c(C)n1-c1ccccc1 (stereo not drawn)	-64.8	-	0	0	0
CCOc1ccc(C2NC(=O)Cc3cc(OC)c(OC)cc32)cc1 (stereo not drawn)	0	0	0	0	0
Cc1ccc(N/C=C/c2onc(C)c2[N+](=O)[O-])cc1	0	0	32.6	0	0
Cc1cccc(NS(=O)(=O)c2ccc(C(=O)NCC(c3ccccc3)N(C)C)cc2)c1C (stereo not drawn)	0	0	48	0	0
SMILES	D1 antagonist	D1 PAM	D1 agonist	TRHR enhancer	TRHR ag
COC(=O)CNC(=O)C1CCN(c2nc(C)cc(C)n2)CC1	0	0	0	0	0
COc1ccc(OC)c(CCNC(=O)c2cnn(-c3ccccc3Cl)c2C2CCN(C(=O)OC(C)(C)C)CC2)c1	0	0	0	0	0
COC(=O)c1ccccc1NC(=O)CCC(=O)N1CCSc2ccccc21	0	0	0	0	0
CCC(=O)Nc1ccc(C(=O)Cn2ncc(Cl)c(Cl)c2=O)cc1	0	0	0	0	0
CN(C)c1cccc(C(=O)N/C=C/n2cnc3cc(C(F)(F)F)ccc32)c1	-39.1	0	0	0	0
Cc1ccnc(NS(=O)(=O)c2cc(-c3cc(C)no3)ccc2C)c1	0	0	0	0	0
N#CN=C(N)c1ccccc1	-56!	0	0	0	0
COc1ccc(OC)c(NC(=O)COC(=O)c2ccc(-n3cnnn3)cc2)c1	0	0	0	0	0
Cc1nc2ccc(NS(=O)(=O)c3ccc4c(c3)OCCO4)cc2s1	-31	0	0	0	0
CC1=C(C(=O)OCc2ccccc2)C(c2cccc(Cl)c2Cl)NC(=O)N1CCCCCC(=O)O (stereo not drawn)	-32.8	0	0	0	0
CCN(C(=O)c1cc2c(Cl)nc3ccc(C)cc3c2s1)c1cc(OC)ccc1OC	0	0	0	0	0
CCN(CC)c1ccc2cc(-c3nc4ccccc4n3C)c(=O)oc2c1	0	0	278	31	144
Cc1ccccc1NC(=O)Cn1c(=O)n(CCC(=O)NCc2ccc3c(c2)OCO3)c(=O)c2sccc21	0	0	0	0	0
O=[N+]([O-])c1ccc(N2CCN(c3ccc(F)cc3)CC2)cc1	0	0	0	0	0
Nc1nnnn1/N=C/c1cc(Cl)cc(Cl)c1O	0	0	126	0	0
Nc1ccc2nc(CCc3ccccc3)[nH]c2c1	0	0	0	0	0
COc1ccc(-n2cc(CNC3CCC(O)CC3)c(-c3cccc(F)c3)n2)cc1 (stereo not drawn)	0	0	36	0	0
Cc1sc2ncnc(NCC3CCCO3)c2c1C (stereo not drawn)	-30.2	0	0	0	0
Cc1cccc(NCc2cccc3ccccc23)n1	-90.7	0	0	0	0
CC(=O)N1CCN(C(=O)c2cccc(S(=O)(=O)N3CCN(c4ccc(F)cc4)CC3)c2)CC1	0	0	53.3	0	0
NC(=O)NC(=O)CN1C(=O)NC2(CCOc3ccccc32)C1=O (stereo not drawn)	0	0	0	0	0
Fc1ccccc1-c1nnc2ccc3ccccc3n12	0	0	0	36	0
NC(=NCc1ccccc1)c1cccc([N+](=O)[O-])c1	0	0	0	0	0
COC(=O)c1oc2ccccc2c1NC(=O)c1ccccc1O	-43.0	0	0	0	0
Cc1c(Cl)cccc1NC(=S)NCc1ccccc1Cl	0	0	0	0	0
SMILES	D1 antagonist	D1 PAM	D1 agonist	TRHR enhancer	TRHR ag
CC1Cc2cc(S(=O)(=O)CCC(=O)Nc3ccc(OC(F)(F)F)cc3)ccc2N1C(=O)C1CC1 (stereo not drawn)	0	0	0	0	0
Cc1nc2ccc(NC(=O)c3cc([N+](=O)[O-])cc([N+](=O)[O-])c3Cl)cc2s1	-55	0	0	0	0
CCOC(=O)N1CCN(Cc2nc3c(c(=O)n(C)c(=O)n3C)n2Cc2cc(C)ccc2C)CC1	-32	0	0	0	0
Cc1ccc2c(c1)[nH]c1c(N3CCN(Cc4ccccc4)CC3)ncnc12	0	0	0	0	0
CCC(=O)N/C=C/n1cnc2cc(C(F)(F)F)ccc21	0	0	0	0	0
Cc1nn(CC(=O)OCC(=O)NC(C)c2ccccc2)c(C)c1[N+](=O)[O-] (stereo not drawn)	-34	0	0	0	0
O=C(Nc1cccc(C(=O)N2CCN(c3ccc(Cl)cc3)CC2)c1)c1nsc2ccccc12	0	0	0	0	0
